Screens from PubChem BioAssay.
ST2 IL33 inh: blocks human ST2 binding to IL-33. AlphaLISA ST2-Fc/biotin-IL-33 interaction, 1 h. inhibition, % for hits at 17 µM. 78,000 tested, 2.3% active. AID 1259354; in the data active means inhibition above about 30%
Target sequence (Q01638 whole entry, looked up): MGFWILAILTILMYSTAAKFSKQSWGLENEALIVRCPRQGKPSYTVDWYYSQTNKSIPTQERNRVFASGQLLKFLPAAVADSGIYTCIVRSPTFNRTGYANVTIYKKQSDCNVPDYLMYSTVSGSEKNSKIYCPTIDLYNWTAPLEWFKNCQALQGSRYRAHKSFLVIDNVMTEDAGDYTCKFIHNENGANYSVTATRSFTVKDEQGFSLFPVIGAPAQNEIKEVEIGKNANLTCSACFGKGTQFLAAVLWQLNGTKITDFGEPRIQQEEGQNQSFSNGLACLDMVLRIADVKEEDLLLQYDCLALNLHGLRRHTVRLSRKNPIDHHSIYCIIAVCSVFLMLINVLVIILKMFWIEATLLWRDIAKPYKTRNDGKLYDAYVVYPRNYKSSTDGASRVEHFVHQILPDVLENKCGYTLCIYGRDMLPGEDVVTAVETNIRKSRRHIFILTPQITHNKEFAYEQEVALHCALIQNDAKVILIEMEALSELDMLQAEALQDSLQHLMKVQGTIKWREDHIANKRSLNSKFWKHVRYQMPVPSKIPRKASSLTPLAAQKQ
Hits are given with their value; . = inactive; ! = not confirmed by another sample. Shown is part of a subset that was picked to be rich in hits.

SMILES	ST2 IL33 inh
Cn1c(/C=C/c2ccc([N+](=O)[O-])o2)nc2ccc(I)cc2c1=O	.
CCCOC(=O)C1=C(C)NC2=C(C(=O)C(C(=O)OC)C(C)C2)C1c1ccc(OC)c(OC)c1 (stereo not drawn)	.
N#C/C(=C\Nc1ccc(S(N)(=O)=O)cc1)c1nc(-c2ccccc2)cs1	.
CC(C)NC(=O)c1ccc2c(c1)NC(=O)C(N1CCCCC1)S2 (stereo not drawn)	.
CCCN(CCC)CCCNC(=O)c1cc2cc3ccc(OC)cc3nc2o1	.
COc1cc(/C=C2/C=C(c3ccccc3)OC2=O)cc(OC)c1OC	61.0%
CCSc1nc(CC(=O)NCc2ccc(CC)cn2)cs1	.
C#CCSc1nc(N)c(C#N)c(-c2cccc(Cl)c2)c1C#N	.
c1ccc2c(N3CCN(Cc4cc5n(n4)CCNC5)CC3)nsc2c1	.
COc1ccc(N2CCN(c3cc(N4CCN(C)CC4)ccc3[N+](=O)[O-])CC2)cc1	44.0%
COc1cc(-c2ccc(NC(C)=O)c(OC)c2)ccc1NC(C)=O	.
CCCC(C)NC(=O)c1ccc(N(C)C)cc1 (stereo not drawn)	.
CCCSc1nc2nc3c(cc2c(=O)n1-c1ccc(OC)cc1)COC(C)(C)C3	44.0%
CC1(C)C(=O)NC(=O)N1CN1C(=O)NC(=O)C1(C)C	.
Cc1cc(C)c(S(=O)(=O)N2CCN(c3cc(-c4ccccc4C)ncn3)CC2)cc1C	.
O=S(=O)(c1ccccc1)c1nc(-c2ccc(F)cc2)oc1NCc1ccccc1	.
CCCCOC(=O)C1=C(C)Nc2ncnn2C1c1cc(Br)ccc1F (stereo not drawn)	.
CN(C)c1ccc(/C=C/c2nc3ccccc3c(=O)n2CCCO)cc1	.
CN1C[C@@H](NC(=O)c2cnccn2)C[C@H]1c1nc(-c2ccc(OC(F)(F)F)cc2)no1	.
CN(C)c1ccc(C(=O)N2CCN(C(=O)c3cccs3)[C@H](C(=O)N[C@H](Cc3c[nH]c4ccccc34)C(N)=O)C2)cc1	.
Cc1ccc(NC(=O)CSc2nnc(-c3ccc(N)cc3)n2C)c(C)c1	.
CC(C)(O)C#Cc1ccc(C(=O)N2CCC3(CCCN(CC4CCCCC4)C3)C2)o1 (stereo not drawn)	.
Cc1cc(Cc2ccc(NC(=O)c3cccs3)c(C)c2)ccc1NC(=O)c1cccs1	.
O=C1c2ccccc2/C(=C\c2ccccc2)N1Cc1ccc(Cl)cc1	.
CCOc1ccc(NC(=O)Cc2ccc(F)cc2)cc1	.
SMILES	ST2 IL33 inh
Cc1ccc(NS(=O)(=O)c2cccc3c(S(=O)(=O)Nc4ccc(C)cc4)cccc23)cc1	.
COC(=O)C1C(=O)C2=C(CC1C)NC(C)=C(C(=O)OC(C)C)C2c1coc2ccc(C)cc2c1=O (stereo not drawn)	.
O=c1[nH]c(CN2CCCC2)nc2c1C1(CCCC1)Cc1ccccc1-2	.
COc1ccc2c(C)nc(N3CCCC(C(=O)NC4[C@@H]5CC6C[C@H]4CC(O)(C6)C5)C3)nc2c1 (stereo partly drawn)	.
O=C1NCC2(CCCN(C(=O)c3[nH]cnc3-c3ccccc3)C2)O1 (stereo not drawn)	.
COC(=O)C1CCN([C@H]2[C@@H]3OC[C@@H](O3)[C@@H](NC(=O)Nc3ccc(OC)cc3)[C@@H]2O)CC1	.
COCCNC(=O)c1cc2cc3ccc(C)cc3nc2s1	.
COc1ccccc1/C=C/C1=NC(=C\c2ccccc2)/C(=O)O1	38.0%
CCn1c(C(=O)O)c(CC(=O)NCCC2=CCCCC2)c2ccccc21	.
CC1=C(C(=O)OC(C)C)C(c2ccc(F)cc2)C(C#N)=C(N)O1 (stereo not drawn)	.
c1nc(N2C[C@@H]3C4CCC(CC4)[C@@H]3C2)c2cc[nH]c2n1	.
C=CCOc1nc2c(c(=O)n(C)c(=O)n2C)n1C	.
Cc1noc(C)c1C(=O)N1CCCC(C(=O)Nc2cccc(-c3ccc(F)cc3)c2)C1 (stereo not drawn)	.
O=C(Cc1ccccc1)Nc1ccc(N2CCCC2)cc1	59.0%
Cc1ccc(S(=O)(=O)N(c2ccccc2N2CCOCC2)C(F)F)cc1	.
O=C(NCCc1cnc[nH]1)C1CCCN(C2CCN(C(=O)C3CC3)CC2)C1 (stereo not drawn)	.
CC1=CC(=O)CC2C1(C)CCC(C)C2(C)CC/C(C)=C/C(=O)O (stereo not drawn)	.
N#Cc1ccccc1S(=O)(=O)N1C[C@@H]2C[C@H](C1)c1c(-c3cc4ccccc4s3)ccc(=O)n1C2	.
Cn1c(=O)c2c(nc(N3CCCC3)n2CCSc2nc3ccccc3o2)n(C)c1=O	.
CC(C)c1nc(C(C)c2n[nH]c(=O)c3ccccc23)n(-c2ccccn2)n1 (stereo not drawn)	.
CCCCOC(=O)N1CCCC(c2nn(C)c(=O)n2CC)C1 (stereo not drawn)	.
CCOc1ccccc1C1NC(=O)NC(C)=C1C(=O)OCC1CCCCC1 (stereo not drawn)	.
O=C(CN1CCOc2ccccc2C1)N1CCc2nc[nH]c2C1	.
CN1CCN(C(=O)C2CCCCN2S(=O)(=O)c2ccccc2)CC1 (stereo not drawn)	.
CC1C(=O)N(C)CCN1Cc1ccc(OCC(=O)N2CCCCC2)cc1 (stereo not drawn)	.
SMILES	ST2 IL33 inh
Cc1ccccc1C1=N/C(=C\C=C\c2ccccc2)C(=O)O1	42.0%
O=C1CSC(c2ccc(Br)cc2)N1c1ccc(Br)cc1 (stereo not drawn)	.
COc1ccccc1N=c1oc2ccccc2cc1C(=O)Nc1ccccc1	41.0%
O=C(O[C@@H]1[C@H](O)C[C@@](O)(C(=O)O)C[C@H]1OC(=O)c1cc(O)c(O)c(O)c1)c1cc(O)c(O)c(O)c1	.
O=[N+]([O-])c1cc2c(cc1C=Nc1ccc3oc(-c4cccc(F)c4)nc3c1)OCO2	.
O=C(c1ccccc1)C1CCCN(Cc2nc(-c3ccc(C(F)(F)F)cc3)no2)C1 (stereo not drawn)	.
CC(CN(C)c1nc(-c2cccnc2)nc2c1cnn2C)N1CCOCC1 (stereo not drawn)	.
O=C(Nc1ccccc1[N+](=O)[O-])c1cccc(S(=O)(=O)N2CCCCC2)c1	43.0%
[N-]=C=C1C(=O)N(CCc2ccccc2)C(=O)C([n+]2ccccc2)C1c1ccc([N+](=O)[O-])cc1 (stereo not drawn)	42%
O=C1S/C(=C/c2cccc(Cl)c2)C(=O)N1CN1CCCCC1	.
COC(=O)C1=NNC2(C)C(=O)N(c3ccccc3)C(=O)C12 (stereo not drawn)	.
COCCNC(=O)NC1CCCCC1	.
CSc1oc(-c2ccc(C)cc2)nc1S(=O)(=O)c1ccc(F)cc1	.
O=S(=O)(c1ccc(-c2csc(=Nc3ccc(Cl)cc3)n2CCCO)cc1)N1CCCC1	40.0%
O=c1oc(-c2ccccc2)nc2sc3c(c12)CCCCC3	36.0%
Cc1cc(C)n(-c2ccc3cccc([N+](=O)[O-])c3n2)n1	.
CCOc1ccc(S(=O)(=O)NCCC2=CCCCC2)c2cccnc12	.
COc1ccc(-n2c(N)c(C#N)c3nc4ccccc4nc32)c(OC)c1	32.0%
COc1cc(/C=C2\N=C(SC)SC2=O)cc(OC)c1OC	30%
CCOc1ccc(N=C2C(=O)N(CN3CCN(c4ccccc4)CC3)c3ccccc32)cc1	.
CCC(CC)C(=O)Nc1ccc2c(c1)OCO2	.
Cc1cccc(/C=C2\N=C(c3ccc4c(c3)OCO4)OC2=O)c1	.
N#CSCc1ccc([N+](=O)[O-])cc1	.
CC1CCCCN1C1CN(C(=O)CCC(=O)Nc2cccc(O)c2)C1 (stereo not drawn)	.
COc1cc(OC)cc(C(=O)Nc2c3c(nn2-c2cc(C)cc(C)c2)CSC3)c1	.
SMILES	ST2 IL33 inh
Cc1cccn2c(=O)c(C=NCc3ccccc3)c(NCCO)nc12	.
Cc1ccc(NC(=O)c2cccc([N+](=O)[O-])c2)cc1C	.
CCOc1ccc(N(C(C)C(=O)NCc2ccco2)S(C)(=O)=O)cc1 (stereo not drawn)	.
CC1(C)CC1C(=O)NCc1ccccc1 (stereo not drawn)	.
COc1ccc(C(=O)N2C[C@@H]3C[C@H](C2)c2c(NS(=O)(=O)c4ccc(C)cc4)ccc(=O)n2C3)cc1	.
Cc1ccc(Nc2cc(C)nc(N3CCN(S(=O)(=O)c4cc(C(C)C)ccc4C)CC3)n2)cc1	30.0%
Cn1c(=O)c2c(nc(OCCc3ccccc3)n2Cc2ccccc2F)n(C)c1=O	30%
COC(=O)c1ccc(Cn2cnc3c(cnn3-c3ccccc3)c2=O)o1	.
C(=C\c1ccccc1)/Sc1ccc2ccccc2n1	34%
